A short description of assay [1]: inhibitors of TNFa-induced NFkB p65 translocation, primary screen, imaging, HUVEC, MLSMR starter and 10KST1 sets (AID 438;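 active means inhibition above 20% together with a positive visual image hit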;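 further: compound added about 3h40 before a 20 min TNFalpha stimulation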;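 on inhibition: signal is the nuclear over cytoplasmic p65 intensity ratio per well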). Particulars: HUVEC TNFa-induced p65 nuclear translocation; cell count: measured here: nuclei count (cytotoxicity indicator), at 2.08 µM unless noted; inhibition: at 2 µM, stronger effect = higher value unless noted.
The nature of assay [2]: inhibitors of E-selectin induction by TNFa, primary screen, imaging, HUVEC, immunofluorescence, MLSMR starter and 10KST1 sets (AID 487;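 active means visually confirmed hit in the image check and inhibition above 20%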;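 on inhibition: signal is fraction of cell area covered by stained E-selectin grains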;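 on nuclei count: 100% = median nuclei count of all wells on the same plate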). The settings on record: HUVEC TNFalpha-induced E-selectin immunofluorescence imaging, at 2 µM; inhibition: stronger effect = higher value; nuclei count: measured here: cell number, toxicity.
The nature of assay [3]: DUSP6 inhibitors restoring Erk phosphorylation by chemical complementation, primary imaging in DUSP6-transfected HeLa (AID 609;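 active means compounds giving at least 50% inhibition in the cell-based MKP-3 phosphatase rescue imaging test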;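 on inhibition: phospho-Erk level distribution per well compared with pooled transfected vehicle control wells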). Particulars: HeLa MKP-3 transfected, phospho-Erk imaging KS statistic, at 10 µM.
In assay [4] the target is Dual specificity protein phosphatase 6 (Homo sapiens) (UniProt Q16828). Described as above. Particulars: HeLa MKP-3 transfected, phospho-Erk imaging KS statistic, at 10 µM, stronger effect = higher value.
Chain of Dual specificity protein phosphatase 6 (Homo sapiens) (Q16828 whole entry, looked up): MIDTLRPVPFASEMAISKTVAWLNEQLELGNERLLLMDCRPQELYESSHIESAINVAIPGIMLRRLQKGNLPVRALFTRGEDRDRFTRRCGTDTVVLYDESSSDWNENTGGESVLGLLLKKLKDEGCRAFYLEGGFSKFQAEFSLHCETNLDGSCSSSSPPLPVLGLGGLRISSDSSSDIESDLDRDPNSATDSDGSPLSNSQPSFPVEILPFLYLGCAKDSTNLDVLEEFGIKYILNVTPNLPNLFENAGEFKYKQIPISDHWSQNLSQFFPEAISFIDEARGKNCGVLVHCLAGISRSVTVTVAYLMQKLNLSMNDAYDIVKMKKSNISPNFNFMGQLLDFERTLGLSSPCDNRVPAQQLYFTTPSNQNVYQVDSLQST
The target in assay [5] is Voltage-gated potassium channel subunit beta-2 (Rattus norvegicus) (UniProt P62483). The experiment in a line: KvBeta enzyme negative modulators, primary screen, biochemical, NADPH fluorescence (AID 622).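 Further: slope of raw intensity against log time taken from 70 to 1610 s.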 The settings on record: recombinant KvBeta, 4-cyanobenzaldehyde reduction, at 10 µM, stronger effect = higher value.
Chain of Voltage-gated potassium channel subunit beta-2 (Rattus norvegicus) (P62483 whole entry, looked up): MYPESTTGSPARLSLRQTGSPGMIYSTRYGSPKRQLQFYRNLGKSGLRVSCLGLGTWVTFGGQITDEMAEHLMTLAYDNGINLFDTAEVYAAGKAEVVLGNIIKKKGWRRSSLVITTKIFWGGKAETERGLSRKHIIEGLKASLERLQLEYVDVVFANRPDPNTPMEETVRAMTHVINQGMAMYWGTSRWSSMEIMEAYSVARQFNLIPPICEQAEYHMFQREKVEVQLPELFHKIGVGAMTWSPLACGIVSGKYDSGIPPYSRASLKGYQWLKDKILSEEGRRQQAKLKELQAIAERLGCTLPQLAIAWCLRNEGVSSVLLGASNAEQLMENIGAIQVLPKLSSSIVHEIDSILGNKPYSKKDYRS
Assay [6] shares this target. As to the kind of experiment: KvBeta positive modulators, primary screen, biochemical, NADPH fluorescence (AID 623;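 active means NADPH fluorescence slope more negative than the mean of all samples by about 3 SD, 99.7% confidence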;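 further: fluorescence intensity change per second fitted from 20 to 320 s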). The settings on record: Recombinant KvBeta, NADPH fluorescence decrease slope, 10 min; at 10 µM; stronger effect = lower value.
The target of assay [7] is Muscarinic acetylcholine receptor M4 (Homo sapiens) (UniProt P08173). As to the kind of experiment: compounds altering M4/GIRK thallium flux, either direction, primary screen, M4 allosteric agonist project, cell-based, HEK293 M4/GIRK, BTC-AM (AID 625;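 active means fluorescence slope after compound addition differing from the mean of all tested samples at 99.7% confidence, mostly higher but some lower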;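 further: thallium influx through GIRK channels coupled to M4 in HEK293 cells with BTC-AM dye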). The settings on record: at 10 µM, actives lie on both sides.
Chain of Muscarinic acetylcholine receptor M4 (Homo sapiens) (P08173 whole entry, looked up): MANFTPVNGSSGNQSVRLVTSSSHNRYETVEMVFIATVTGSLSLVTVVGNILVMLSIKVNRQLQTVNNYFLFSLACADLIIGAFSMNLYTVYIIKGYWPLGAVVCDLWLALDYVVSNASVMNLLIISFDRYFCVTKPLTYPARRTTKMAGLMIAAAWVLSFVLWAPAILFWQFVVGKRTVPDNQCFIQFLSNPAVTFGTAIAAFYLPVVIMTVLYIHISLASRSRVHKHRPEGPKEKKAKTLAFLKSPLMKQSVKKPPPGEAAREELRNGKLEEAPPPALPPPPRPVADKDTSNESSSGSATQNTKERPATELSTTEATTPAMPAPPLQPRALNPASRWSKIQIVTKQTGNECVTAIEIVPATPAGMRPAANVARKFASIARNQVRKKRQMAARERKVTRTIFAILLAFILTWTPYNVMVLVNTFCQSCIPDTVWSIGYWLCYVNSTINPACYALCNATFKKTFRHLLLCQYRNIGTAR
Assay [8] can be described thus: inhibitors of larval lipid processing in zebrafish, primary screen, whole organism, PED6 fluorescence, gall bladder and intestine (AID 686;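 active means a full or partial loss of lipid-probe fluorescence in the fish gall bladder, intestine or both, judged by eye; inactive means no fluorescence loss, or compound toxic to the fish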;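 further: larvae 5 to 7 days old with five fish per well; signal comes from phospholipase A2 cleavage of quenched PED6 carried via bile; overnight exposure to compound and PED6 before scoring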). Particulars: Zebrafish larvae PED6 lipid processing, fluorescence scoring.
Assay [9] in a line: inhibitors of Chlamydomonas gravitaxis, primary screen, whole organism, Chlamydomonas reinhardtii, WT vs cilia-less mutant, absorbance, 96-well (AID 463189;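 active means inhibition at or above 50% relative to wild type and mutant plate controls; inactive means inhibition below 50%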;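 further: 0% = wild type cc124 cells in DMSO and 100% = ciliumless bld1 mutant cells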). The settings on record: OD600 absorbance, 2 days, at 10 µM, stronger effect = higher value.
The nature of assay [10]: inhibitors of mutant huntingtin aggregation, primary screen, imaging, exon1htt(103Q)mCFP cells, high-content imaging (AID 483;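 active means visual image review flags a hit and inhibition of aggregation exceeds 20%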;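 further: compound exposure lasted 3 days before fixation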;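 on nuclei count: percent of the per-plate median nuclei count of sample wells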). The settings on record: exon1htt(103Q)mCFP cell line, aggregate imaging, at 2 µM; inhibition of aggregation: stronger effect = higher value; nuclei count: measured here: cell count, toxicity.
The target of assay [11] is Alpha-2C adrenergic receptor (Homo sapiens) (UniProt P18825). The experiment in a line: modulators of alpha2C/GIRK thallium flux, primary screen, cell-based, HEK293 alpha2C/GIRK1/2 (AID 624;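 active means fluorescence slope after compound addition differing from the mean of all screened samples at 99.7% confidence, in either direction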;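 further: slope of fluorescence ratio to pre-addition baseline per second over 15 to 24 s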). Particulars: thallium flux BTC fluorescence, at 10 µM, actives lie on both sides.
Chain of Alpha-2C adrenergic receptor (Homo sapiens) (P18825 whole entry, looked up): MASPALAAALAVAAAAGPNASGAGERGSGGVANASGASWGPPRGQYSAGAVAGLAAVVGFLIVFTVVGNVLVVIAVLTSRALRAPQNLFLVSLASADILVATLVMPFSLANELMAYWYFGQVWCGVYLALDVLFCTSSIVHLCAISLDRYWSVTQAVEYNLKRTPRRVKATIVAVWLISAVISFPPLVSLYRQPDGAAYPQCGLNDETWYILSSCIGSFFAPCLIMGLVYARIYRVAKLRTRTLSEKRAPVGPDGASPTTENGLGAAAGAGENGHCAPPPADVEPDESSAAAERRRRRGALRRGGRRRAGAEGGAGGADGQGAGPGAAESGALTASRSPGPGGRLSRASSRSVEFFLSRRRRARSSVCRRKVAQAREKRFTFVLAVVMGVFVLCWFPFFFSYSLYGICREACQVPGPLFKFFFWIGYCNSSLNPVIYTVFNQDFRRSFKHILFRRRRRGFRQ
A short description of assay [12]: inhibitors of Sendai virus-induced IRF3 signaling, primary screen, TLR/RLR signaling modifier project, cell-based, Sendai virus stimulus, luciferase, 10K MLSCN set (AID 602276;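 active means inhibition at or above 50% at 10 µM; inactive means inhibition below 50%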;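 further: firefly luciferase from ISG56 promoter only with Renilla not read in this screen; 0% = Sendai virus plus DMSO and 100% = medium plus DMSO without virus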). The settings on record: HEK293 RL24 IRF3 luciferase reporter, at 10 µM, stronger effect = higher value. (In general: Reporter assays use an easily measured gene product as a stand-in for the process of interest.)

Assay [13] in a line: inhibitors of poly I:C-induced TLR3 signaling, primary screen, cell-based, poly I:C stimulus, luciferase, 10K MLSCN set (AID 602277;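 active means inhibition of the reporter signal at or above 50%; inactive means inhibition below 50%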). Particulars: HEK293-TLR3 RL24 IRF3 luciferase reporter, at 10 µM, stronger effect = higher value.
[14] abbreviates: measured here: cell density z-score.
[15] abbreviates: measured here: nuclear c-Myc green intensity z-score.
[16] abbreviates: measured here: nuclear pErk red intensity z-score, stronger effect = higher value.

Active and inactive are the calls of the source.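 How the source made its calls, unless noted: active means fluorescence slope higher than the sample average by over 3 SD (cut at about -0.22 in these data, passing the limit was not always enough); inactive means the rest.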

In turn, `CCOC(=O)c1cc(C)n(CCc2cnc[nH]2)c1C` came in with a cell count in [1] of 561. The inhibition (as a rule, the change of the read-out against control, counted positive when it falls) in assay [1] was 2.4% (inactive); in [2] it was -44.2% (inactive); in assay [4] it was -2.59% (inactive); in assay [9] it was -3.61% (inactive). The same molecule came in with a nuclei count in [2] of 123%. Besides, the z-score is -1.19 in assay [3] (setting [14]), -0.0641 in assay [3] (setting [15]) and 0.767 in assay [3] (setting [16]). Also, the fluorescence slope in [5] is -0.47 (inactive); in assay [7], 0.00519 (inactive). In assay [6], the NADPH fluorescence slope is -9.2e-05 (inactive). For the same molecule, in assay [8], the call was inactive.

`COc1ccc(C2SCC(=O)Nc3c2c(=O)[nH]n3C2CCCCC2)cc1` (stereo not given) returned a cell count in [1] of 380. The inhibition was -8.8% (inactive) in [1], -197% (inactive) in [2], 14% (inactive) in [4] and 6.02% (inactive) in [9]. This molecule displayed a nuclei count in assay [2] of 138%. The z-score in assay [3] (setting [14]) was 0.845; in [3] (setting [15]), -1.45; in assay [3] (setting [16]), -0.612. In addition, the results for the fluorescence slope in assay [5] and in [7] were -0.479 (inactive) and 0.00663 (inactive), respectively. The NADPH fluorescence slope in [6] was -0.000101 (inactive). In addition, the molecule was called inactive in [8].

In turn, `COc1ccc(C(=O)CC2C(=O)N(C)C(=O)N(C)C2=O)cc1` came in with a cell count in [1] of 726. The inhibition in assay [1] is 14.4% (inactive); in [2], -27.9% (inactive); in assay [4], -3.95% (inactive); in assay [9] it was 0.215% (inactive). For the same molecule, the nuclei count in assay [2] was 135%. For the same molecule, the z-score in assay [3] (setting [14]) is 0.66; in assay [3] (setting [15]), 0.621; in assay [3] (setting [16]), -1.11. Moreover, the fluorescence slope was -0.453 (inactive) in [5] and 0.00539 (inactive) in assay [7]. Besides, the NADPH fluorescence slope in assay [6] is -4.3e-05 (inactive). Moreover, in assay [8], the molecule was called inactive.

`CCCC12CN3CN(C1)CC(CCC)(C3)C2O` (stereo not given) registered a cell count in assay [1] of 527. In addition, the inhibition in [1] was 5.6% (inactive); in assay [2] it was -164% (inactive); in assay [4], 7.42% (inactive); in [9], -2.85% (inactive). For the same molecule, in assay [2], the nuclei count worked out at 146%. Moreover, the figures for the z-score in assay [3] (setting [14]), in assay [3] (setting [15]) and in assay [3] (setting [16]) were 0.514, 1.99 and -1.5, respectively. For the same molecule, the figures for the fluorescence slope in [5] and in assay [7] were -0.474 (inactive) and 0.00532 (inactive), respectively. The NADPH fluorescence slope in assay [6] was -0.000119 (inactive). Also, the outcome in assay [8] was inactive.

Molecule `CCc1nc(N2CCNCC2)c(C#N)c2c1CSC(C)(C)C2` came in with a cell count in assay [1] of 652. Further, the inhibition is 3% (inactive) in assay [1], -79.8% (inactive) in [2], 1.12% (inactive) in assay [4] and 15% (inactive) in assay [9]. In assay [2], this molecule registered a nuclei count of 159%. Also, the values for the z-score in [3] (setting [14]), in assay [3] (setting [15]) and in assay [3] (setting [16]) were -1.09, -0.257 and 0.497, respectively. Further, the values for the fluorescence slope in [5] and in [7] were -0.474 (inactive) and 0.00552 (inactive), respectively. Also, the NADPH fluorescence slope in [6] was -1.6e-05 (inactive). Moreover, in assay [8], the outcome was inactive.

Turning to `CCCCNC(=O)Nc1ccc(C(O)(C(=O)OC)C(F)(F)F)cc1` (stereo not given), in assay [1], the cell count came to 632. For the same molecule, the inhibition in assay [1] was -8.8% (inactive); in assay [2], 7.1% (inactive); in assay [4], 18.4% (inactive); in assay [9], 8.19% (inactive). The nuclei count in [2] amounted to 154%. In addition, the z-score was 0.744 in [3] (setting [14]), -1.2 in assay [3] (setting [15]) and 0.72 in assay [3] (setting [16]). Moreover, the fluorescence slope in assay [5] was -0.482 (inactive); in assay [7], 0.00513 (inactive). Moreover, in assay [6], the NADPH fluorescence slope is -4.8e-05 (inactive). Also, in assay [8], the molecule was called inactive.

Regarding `CCCCc1nc(N2CCNCC2)c(C#N)c2c1CSC(C)(C)C2`, the cell count in [1] came out at 519. In addition, the inhibition in assay [1] was -12.8% (inactive); in [2] it was -143% (inactive); in assay [4], 7.42% (inactive); in assay [9], 55.2% (active). The molecule further had a nuclei count in assay [2] of 135%. Moreover, the results for the z-score in assay [3] (setting [14]), in assay [3] (setting [15]) and in assay [3] (setting [16]) were 0.415, -0.261 and 0.643, respectively. For the same molecule, the fluorescence slope in [5] is -0.49 (inactive); in assay [7], 0.00482 (inactive). In addition, the NADPH fluorescence slope in assay [6] was -0.000122 (inactive). Besides, the molecule was classed as inactive in assay [8].

With `CC(=O)Nc1ccc(OC(=O)c2ccccc2N)cc1`, in assay [1], the cell count turned out to be 292. In addition, the inhibition is -3.4% (inactive) in [1], -96.3% (inactive) in [2], 3.45% (inactive) in assay [12] and 27.2% (inactive) in assay [13]. In addition, the inhibition of aggregation in assay [10] was -8.5% (inactive). Moreover, the nuclei count in [10] stood at 76.3%; in [2], 111%. Also, in [5], the fluorescence slope was -0.447 (inactive). The NADPH fluorescence slope in assay [6] was -1.3e-05 (inactive). Besides, the slope in assay [11] is 0.00336 (inactive).

`COC(=NC1CCCC1)C(O)c1c[nH]c2ccccc12` (stereo not given) returned a cell count in [1] of 602. The inhibition in [1] was 9.7% (inactive); in [2], -22.4% (inactive); in assay [12] it was 5.75% (inactive); in [13], 32.2% (inactive). For the same molecule, the inhibition of aggregation in assay [10] is 14% (inactive). Also, the nuclei count in [10] was 88.5%; in assay [2], 79.7%. The fluorescence slope in [5] was -0.536 (inactive). Besides, in [6], the NADPH fluorescence slope is -2.7e-05 (inactive). In addition, the slope in [11] was 0.00519 (inactive).

On to `CCCCn1c(O)c(C=NC2CCCCC2N)c(=O)[nH]c1=O` (stereo not given), for which the cell count in [1] came out at 747. The inhibition in [1] is -6% (inactive); in assay [2] it was -67.3% (inactive); in assay [12] it was 8.89% (inactive); in assay [13], 26.1% (inactive). Further, the inhibition of aggregation in assay [10] was 4.3% (inactive). Besides, the nuclei count is 113% in assay [10] and 119% in assay [2]. Moreover, the fluorescence slope in assay [5] is -0.61 (inactive). Also, in assay [6], the NADPH fluorescence slope is -4e-05 (inactive). Besides, the slope in [11] is 0.00682 (inactive).

The molecule `NCC1(c2ccc3c(c2)OCCO3)CCCC1` yielded a cell count in assay [1] of 634. For the same molecule, the inhibition was 8.6% (inactive) in assay [1], -19.9% (inactive) in assay [2], -13.3% (inactive) in assay [4] and -6.44% (inactive) in [9]. The molecule further registered a nuclei count in assay [2] of 120%. The z-score is -0.692 in [3] (setting [14]), -0.463 in [3] (setting [15]) and 0.187 in assay [3] (setting [16]). Moreover, the fluorescence slope in assay [5] is -0.453 (inactive); in [7], 0.0056 (inactive). Also, the NADPH fluorescence slope in assay [6] was -2.2e-05 (inactive). Further, the molecule was called inactive in assay [8].

`CC1CN=C(Nc2ccc(N(C)C)cc2)S1` (stereo not given): in assay [1], the cell count stood at 666. Besides, the inhibition in assay [1] is 0.8% (inactive); in [2], -22.4% (inactive); in [4], 3.49% (inactive); in assay [9], 9.45% (inactive). In [2], this molecule gave a nuclei count of 136%. Also, the values for the z-score in assay [3] (setting [14]), in assay [3] (setting [15]) and in assay [3] (setting [16]) were -0.332, 0.426 and -0.395, respectively. Also, the figures for the fluorescence slope in [5] and in [7] were -0.464 (inactive) and 0.00379 (inactive), respectively. The NADPH fluorescence slope in assay [6] is -5.1e-05 (inactive). Further, the result in assay [8] was inactive.

Values taken from PubChem BioAssay.
